Measured values taken from PubChem BioAssay AID493248 (Broad Institute, 2011).
Screen size: about 2,300 compounds; about 1,400 (61%) were called active. Inconclusive results (about 7%) are left out. How the calls were made is not given here. So high a share suggests a set chosen from earlier hits. Not all results are given here. Measured potencies and affinities stand elsewhere.

The molecules below were run against FAD-linked sulfhydryl oxidase ALR (Homo sapiens) (UniProt P55789) (assay: inhibitors of human ALR sulfhydryl oxidase, dose response, biochemical, H2O2 detection, luminescence, cherry-pick (AID 493248)). Conditions: purified ALR, DTT oxidation, H2O2 HRP-luminol luminescence; at 10 µM (top of the series).
Chain of FAD-linked sulfhydryl oxidase ALR (Homo sapiens) (P55789 whole entry, looked up): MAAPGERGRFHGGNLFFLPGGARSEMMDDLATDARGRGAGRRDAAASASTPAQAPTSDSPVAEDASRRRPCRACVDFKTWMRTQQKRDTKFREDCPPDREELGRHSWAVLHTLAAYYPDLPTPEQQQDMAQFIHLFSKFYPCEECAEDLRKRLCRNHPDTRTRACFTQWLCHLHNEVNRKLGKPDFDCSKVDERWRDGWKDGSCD

Going from `O=c1oc(-c2ccc(F)cc2)nc2ccsc12` to `COC(=O)c1ccc(-c2nc3cc(N)ccc3o2)cc1`, the activity change, negative = inhibition rises from -52.7% to 72.5%.

Going from `O=C(Nc1ccccc1N1CCCCC1)c1cnccn1` to `COc1ccccc1N1CC(C(=O)Nc2nnc(SCc3cccnc3)s2)CC1=O` (stereo not drawn), the activity change, negative = inhibition rises from -36.5% to -17.9%.

First: Cc1ccc(C(=O)C2CCN(CC(=O)Nc3ccc(N(C)C)cc3)CC2)cc1
Second: COc1ccc(NC2CCCN(C(=O)c3ccc(C)nc3)C2)cc1 (stereo not drawn)
The activity change, negative = inhibition of the first is lower: -106% for the first, 289% for the second.

Going from `C=CCn1c(-c2cc(OC)cc(OC)c2)n[nH]c1=S` to `Oc1ccc(-c2n[nH]c(=S)n2Cc2ccco2)cc1`, the activity change, negative = inhibition rises from -54.8% to -29.1%.

Going from `C=CCn1c(-c2ccc(N)cc2)nc2ccccc21` to `Cc1nc2ccc(-c3ccccc3)cc2o1`, the activity change, negative = inhibition rises from -33.2% to -7.02%.

Compared with `CCN(C(=O)CN1CCN(c2cccc(Cl)c2)CC1)c1c(N)n(Cc2ccccc2)c(=O)[nH]c1=O`, `Cc1nnc(N2CCN(Cc3ccccc3)CC2)[nH]c1=O` is higher in activity change, negative = inhibition: -43.8% for the first, 42.6% for the second.

Going from `CCn1c(=O)c2c3c(sc2n2c(=S)[nH]nc12)CCC3` to `O=C(O)CCn1c2c(c3ccccc31)CCCC2`, the activity change, negative = inhibition rises from -18.2% to 5.37%.

Going from `COc1cc(/C=N\NC(=O)c2ccc(-c3ccccc3)cc2)cc(OC)c1O` to `COc1ccc(C(=O)N/N=C(\Cc2ncc[nH]2)c2ccccc2)cc1`, the activity change, negative = inhibition rises from -59.8% to -40%.

Going from `COc1cccc(/C=N/NC(=O)CNC(=O)c2ccncc2)c1O` to `Cc1ccc(NCCC(=O)c2cccs2)cc1C`, the activity change, negative = inhibition falls from -31.5% to -51.1%.

Compared with `COc1cc2c(ccc3cc(OC)c(OC)c(O)c32)cc1O`, `Cc1[nH]nc(-c2ccc(O)cc2O)c1Oc1ccccc1` is higher in activity change, negative = inhibition: -112% for the first, -84.3% for the second.

Going from `c1c2c(cc3sc(N4CCCCC4)nc13)OCO2` to `Cc1cccc(C(=O)N2CCCC(N3CCN(c4ccc(F)cc4)CC3)C2)n1` (stereo not drawn), the activity change, negative = inhibition falls from -5.07% to -66.1%.

Compared with `C[C@H](NC(=O)c1cc2c(cn1)[nH]c1ccccc12)C(=O)O`, `O=C(O)c1[nH]c2ccccc2c1NS(=O)(=O)Cc1ccccc1` is higher in activity change, negative = inhibition: -94.7% for the first, -42.2% for the second.

Going from `CCCn1cnc2cc(NCc3cccc(OC)c3)ccc21` to `Cn1cnc2cc(NCc3ccccc3O)ccc21`, the activity change, negative = inhibition falls from 395% to 297%.

Going from `COc1ccc(S(=O)(=O)n2nc(OC(=O)c3ccco3)cc2N)cc1` to `COc1ccc(-c2cc(C(F)F)n3ncc(C(=O)n4ccnc4C)c3n2)cc1`, the activity change, negative = inhibition rises from -55.8% to -48%.

First: O=C1NN(c2ccccc2)C(=O)/C1=C\c1ccccc1
Second: CN(C)c1ccc(CN(C(=O)c2cc3ccccc3oc2=O)C2CCS(=O)(=O)C2)cc1 (stereo not drawn)
The activity change, negative = inhibition of the first is higher: -5.6% for the first, -17.6% for the second.

Compared with `N/C(=N\N=C\c1ccc(O)cc1)c1nonc1N`, `Cc1ccc(C)c(-c2nc3cc(N)ccc3o2)c1` is higher in activity change, negative = inhibition: -84.5% for the first, -81.2% for the second.

Going from `Nc1cc(C(F)(F)F)ccc1C(=O)O` to `Cc1ccc(-c2nc3cc(N)ccc3o2)c(C)c1`, the activity change, negative = inhibition rises from 8.42% to 19.5%.

First: Nc1ccc2nc(-c3cccs3)[nH]c2c1
Second: S=c1[nH]nc(-c2ccncc2)n1Cc1ccco1
The activity change, negative = inhibition of the first is lower: -80% for the first, -47.7% for the second.

First: CCCN1CCC(=O)N([C@H](CSc2ccc(OC)cc2)CC(C)C)CC1
Second: Cc1ccc(Nc2nnns2)cc1C
The activity change, negative = inhibition of the first is higher: 20.7% for the first, -6.48% for the second.
